Measurements published in paper PMC7862700, “An all-to-all approach to the identification of sequence-specific readers for epigenetic DNA modifications on cytosine”.

Columns and labels:
Assay in all cases: DAPPL (digital affinity profiling via proximity ligation, sequencing); 10 mM Tris-HCl pH 7.5, 50 mM NaCl, 1 mM DTT, 4% glycerol, room temperature, 30 min; GST-TFs on glutathione beads, 16-mer random dsDNA library, 0.1% formaldehyde crosslink after washing; high values mean tight binding
FLI1 = biological target: T1, FLI1 (Homo sapiens, UniProt Q01543 1-452); conditions: protein: recombinant; tags: N-terminal GST; dsDNA, one strand shown
T1 sequence: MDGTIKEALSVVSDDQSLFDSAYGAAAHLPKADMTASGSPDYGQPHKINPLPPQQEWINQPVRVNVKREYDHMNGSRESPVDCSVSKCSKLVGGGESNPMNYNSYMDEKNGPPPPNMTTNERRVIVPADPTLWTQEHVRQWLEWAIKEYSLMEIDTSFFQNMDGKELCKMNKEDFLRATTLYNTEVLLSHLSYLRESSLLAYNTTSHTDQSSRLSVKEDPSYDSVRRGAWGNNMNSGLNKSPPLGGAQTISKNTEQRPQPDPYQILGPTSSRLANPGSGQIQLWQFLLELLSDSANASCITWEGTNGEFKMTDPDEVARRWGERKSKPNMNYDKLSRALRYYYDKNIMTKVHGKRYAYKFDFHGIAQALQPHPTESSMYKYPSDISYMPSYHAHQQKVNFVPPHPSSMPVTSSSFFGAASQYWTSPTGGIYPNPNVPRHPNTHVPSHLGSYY
Procedure, shortened: (§1)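 Pools were built from human transcription factors expressed in yeast as GST fusions, captured on glutathione beads and DNA-barcoded, along with a tag-only sample. Incubation with 200 nmole of a 16-mer random double-stranded DNA library lasted 30 min at room temperature in Tris/NaCl/DTT/glycerol buffer, and was followed by washing, 0.1% formaldehyde crosslinking, proximity ligation, PCR amplification and Illumina NextSeq500 sequencing. Binding signal is the quotient of each hexamer's read frequency for a factor and its frequency for the tag-only sample.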

ELK1 = biological target: T2, ELK1 (Homo sapiens, UniProt P19419 1-428); conditions: protein: recombinant; tags: N-terminal GST; dsDNA, one strand shown
T2 sequence: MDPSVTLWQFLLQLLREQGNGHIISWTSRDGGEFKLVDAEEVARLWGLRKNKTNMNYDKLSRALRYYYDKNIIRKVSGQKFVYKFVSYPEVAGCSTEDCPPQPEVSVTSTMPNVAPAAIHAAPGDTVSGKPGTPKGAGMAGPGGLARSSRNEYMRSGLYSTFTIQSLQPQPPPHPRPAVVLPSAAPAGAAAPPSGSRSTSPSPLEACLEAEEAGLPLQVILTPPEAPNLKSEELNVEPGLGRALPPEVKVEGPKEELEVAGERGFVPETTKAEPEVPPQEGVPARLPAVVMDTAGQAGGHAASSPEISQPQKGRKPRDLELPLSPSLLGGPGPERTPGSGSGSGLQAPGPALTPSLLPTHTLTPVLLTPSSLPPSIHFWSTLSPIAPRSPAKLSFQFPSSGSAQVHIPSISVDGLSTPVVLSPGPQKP
Procedure, shortened: as §1

GABPA = biological target: T3, GABPA (Homo sapiens, UniProt Q06546 1-454); conditions: protein: recombinant; tags: N-terminal GST; dsDNA, one strand shown
T3 sequence: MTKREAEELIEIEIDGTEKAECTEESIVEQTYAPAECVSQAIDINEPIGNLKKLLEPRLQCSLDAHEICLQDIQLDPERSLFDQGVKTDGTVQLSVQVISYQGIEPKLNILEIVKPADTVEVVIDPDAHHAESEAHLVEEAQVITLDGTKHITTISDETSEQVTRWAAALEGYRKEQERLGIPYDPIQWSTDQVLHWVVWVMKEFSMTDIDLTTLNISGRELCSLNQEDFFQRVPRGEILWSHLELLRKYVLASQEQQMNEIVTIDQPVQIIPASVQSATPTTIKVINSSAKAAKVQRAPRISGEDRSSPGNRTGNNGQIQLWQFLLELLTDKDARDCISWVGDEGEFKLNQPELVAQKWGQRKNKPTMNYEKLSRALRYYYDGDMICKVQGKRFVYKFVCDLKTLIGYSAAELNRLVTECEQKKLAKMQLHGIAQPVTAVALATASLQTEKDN
Procedure, shortened: as §1

ERG = biological target: T4, ERG (Homo sapiens, UniProt P11308 1-479); conditions: protein: recombinant; tags: N-terminal GST; dsDNA, one strand shown
T4 sequence: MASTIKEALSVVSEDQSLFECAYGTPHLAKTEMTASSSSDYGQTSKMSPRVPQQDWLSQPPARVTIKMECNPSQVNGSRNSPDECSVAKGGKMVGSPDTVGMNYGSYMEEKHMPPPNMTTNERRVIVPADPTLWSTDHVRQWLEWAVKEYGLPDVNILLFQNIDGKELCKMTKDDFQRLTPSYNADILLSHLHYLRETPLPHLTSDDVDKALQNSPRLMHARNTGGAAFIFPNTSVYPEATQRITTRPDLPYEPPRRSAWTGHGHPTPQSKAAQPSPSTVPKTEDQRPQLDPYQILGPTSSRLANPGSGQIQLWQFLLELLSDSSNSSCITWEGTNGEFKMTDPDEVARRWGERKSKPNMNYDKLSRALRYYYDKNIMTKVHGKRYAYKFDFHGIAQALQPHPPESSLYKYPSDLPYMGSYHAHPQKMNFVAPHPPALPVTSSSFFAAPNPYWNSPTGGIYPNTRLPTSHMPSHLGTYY
Procedure, shortened: as §1

ELF1 = ELF1 (Homo sapiens, UniProt P32519 1-619); conditions: protein: recombinant; tags: N-terminal GST; dsDNA, one strand shown
ELF1, sequence (P32519 whole entry): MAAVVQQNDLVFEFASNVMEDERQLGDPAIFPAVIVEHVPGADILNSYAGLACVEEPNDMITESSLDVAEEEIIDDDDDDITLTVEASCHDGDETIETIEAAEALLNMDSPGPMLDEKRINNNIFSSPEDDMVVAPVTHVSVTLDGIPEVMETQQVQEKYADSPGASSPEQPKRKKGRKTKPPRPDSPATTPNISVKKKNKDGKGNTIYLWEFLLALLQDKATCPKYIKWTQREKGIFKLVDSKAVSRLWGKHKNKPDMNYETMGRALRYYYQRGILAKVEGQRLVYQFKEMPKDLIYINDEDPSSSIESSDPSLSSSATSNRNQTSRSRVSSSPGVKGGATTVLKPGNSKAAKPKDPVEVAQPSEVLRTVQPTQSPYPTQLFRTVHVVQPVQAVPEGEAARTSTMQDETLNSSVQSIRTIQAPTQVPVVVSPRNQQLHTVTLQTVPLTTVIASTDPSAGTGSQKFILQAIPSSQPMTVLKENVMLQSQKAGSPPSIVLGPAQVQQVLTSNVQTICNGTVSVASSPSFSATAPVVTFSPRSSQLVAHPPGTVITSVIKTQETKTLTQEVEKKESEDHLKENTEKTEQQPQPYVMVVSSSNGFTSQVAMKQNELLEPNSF
Procedure, shortened: as §1

EHF = biological target: T5, EHF (Homo sapiens, UniProt Q9NZC4 1-300); conditions: protein: recombinant; tags: N-terminal GST; dsDNA, one strand shown
T5 sequence: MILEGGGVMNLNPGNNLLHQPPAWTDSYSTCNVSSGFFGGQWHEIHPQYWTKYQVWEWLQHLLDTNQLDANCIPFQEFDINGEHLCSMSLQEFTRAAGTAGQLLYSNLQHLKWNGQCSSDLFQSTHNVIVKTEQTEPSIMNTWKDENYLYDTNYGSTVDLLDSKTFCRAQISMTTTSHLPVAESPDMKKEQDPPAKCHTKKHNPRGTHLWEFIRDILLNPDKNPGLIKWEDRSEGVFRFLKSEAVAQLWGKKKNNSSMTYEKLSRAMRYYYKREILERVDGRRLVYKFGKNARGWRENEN
Procedure, shortened: as §1

SPI1 = SPI1 (Homo sapiens, UniProt P17947 1-270); conditions: protein: recombinant; tags: N-terminal GST; dsDNA, one strand shown
Procedure, shortened: as §1

SPIB = SPIB (Homo sapiens, UniProt Q01892 1-262); conditions: protein: recombinant; tags: N-terminal GST; dsDNA, one strand shown
SPIB, sequence (Q01892 whole entry): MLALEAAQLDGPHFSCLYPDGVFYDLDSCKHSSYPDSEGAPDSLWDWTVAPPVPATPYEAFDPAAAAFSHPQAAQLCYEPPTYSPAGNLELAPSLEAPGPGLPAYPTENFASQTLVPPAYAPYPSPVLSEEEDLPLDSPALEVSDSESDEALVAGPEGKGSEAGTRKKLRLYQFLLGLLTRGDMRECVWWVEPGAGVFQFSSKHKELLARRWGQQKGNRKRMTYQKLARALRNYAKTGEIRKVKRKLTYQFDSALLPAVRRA
Procedure, shortened: as §1

ELK3 = biological target: T6, ELK3 (Homo sapiens, UniProt P41970 1-407); conditions: protein: recombinant; tags: N-terminal GST; dsDNA, one strand shown
T6 sequence: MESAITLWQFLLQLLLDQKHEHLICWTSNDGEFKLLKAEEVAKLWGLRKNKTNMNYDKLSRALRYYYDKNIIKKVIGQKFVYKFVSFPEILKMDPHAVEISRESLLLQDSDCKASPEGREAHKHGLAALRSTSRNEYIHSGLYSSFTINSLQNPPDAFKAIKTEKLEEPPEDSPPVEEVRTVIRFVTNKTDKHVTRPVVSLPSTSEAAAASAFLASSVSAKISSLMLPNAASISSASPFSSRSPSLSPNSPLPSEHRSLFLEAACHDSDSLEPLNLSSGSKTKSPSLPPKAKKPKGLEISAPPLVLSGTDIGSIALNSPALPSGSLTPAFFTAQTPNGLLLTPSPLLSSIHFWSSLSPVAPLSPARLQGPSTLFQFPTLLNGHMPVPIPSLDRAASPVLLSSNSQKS
Procedure, shortened: as §1

FEV = biological target: T7, FEV (Homo sapiens, UniProt Q99581 1-238); conditions: protein: recombinant; tags: N-terminal GST; dsDNA, one strand shown
T7 sequence: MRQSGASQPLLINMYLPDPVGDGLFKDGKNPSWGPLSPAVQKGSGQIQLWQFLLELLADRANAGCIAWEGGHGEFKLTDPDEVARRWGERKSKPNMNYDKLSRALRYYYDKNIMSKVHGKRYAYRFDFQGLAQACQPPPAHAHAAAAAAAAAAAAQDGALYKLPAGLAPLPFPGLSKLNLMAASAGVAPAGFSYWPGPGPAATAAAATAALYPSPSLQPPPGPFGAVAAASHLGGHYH
Procedure, shortened: as §1

ETV5 = ETV5 (Homo sapiens, UniProt P41161 1-510); conditions: protein: recombinant; tags: N-terminal GST; dsDNA, one strand shown
ETV5, sequence (P41161 whole entry): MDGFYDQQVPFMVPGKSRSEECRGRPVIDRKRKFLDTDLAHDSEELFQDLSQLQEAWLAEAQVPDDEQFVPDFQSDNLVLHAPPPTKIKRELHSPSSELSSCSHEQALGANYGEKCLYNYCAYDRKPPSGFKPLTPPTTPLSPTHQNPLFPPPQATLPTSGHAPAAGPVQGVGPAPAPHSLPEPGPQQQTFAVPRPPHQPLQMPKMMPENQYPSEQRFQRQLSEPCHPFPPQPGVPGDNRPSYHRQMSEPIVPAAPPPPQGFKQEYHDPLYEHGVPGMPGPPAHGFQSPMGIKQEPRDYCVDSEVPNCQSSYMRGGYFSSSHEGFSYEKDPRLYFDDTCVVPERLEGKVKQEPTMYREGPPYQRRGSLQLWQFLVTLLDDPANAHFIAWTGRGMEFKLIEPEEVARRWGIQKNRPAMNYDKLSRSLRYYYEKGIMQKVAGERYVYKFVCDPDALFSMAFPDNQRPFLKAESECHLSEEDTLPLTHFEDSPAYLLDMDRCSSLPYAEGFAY
Procedure, shortened: as §1

HSF1 = HSF1 (Homo sapiens, UniProt Q00613 1-529); conditions: protein: recombinant; tags: N-terminal GST; chain copies: 3; dsDNA, one strand shown
HSF1, sequence (Q00613 whole entry): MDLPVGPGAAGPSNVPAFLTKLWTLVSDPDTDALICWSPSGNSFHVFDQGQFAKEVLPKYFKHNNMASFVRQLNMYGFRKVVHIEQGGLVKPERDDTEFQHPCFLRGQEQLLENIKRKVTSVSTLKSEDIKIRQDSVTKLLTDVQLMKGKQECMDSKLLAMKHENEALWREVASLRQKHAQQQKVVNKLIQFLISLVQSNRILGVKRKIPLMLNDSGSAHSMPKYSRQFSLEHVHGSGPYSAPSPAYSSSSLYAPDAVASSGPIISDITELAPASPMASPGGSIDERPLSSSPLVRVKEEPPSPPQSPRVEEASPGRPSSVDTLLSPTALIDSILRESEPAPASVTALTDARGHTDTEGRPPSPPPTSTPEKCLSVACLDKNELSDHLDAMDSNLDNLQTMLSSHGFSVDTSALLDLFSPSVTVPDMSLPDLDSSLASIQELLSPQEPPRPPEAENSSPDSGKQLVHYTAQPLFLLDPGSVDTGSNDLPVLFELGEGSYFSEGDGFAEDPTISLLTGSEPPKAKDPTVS
Procedure, shortened: as §1

SPIC = biological target: T8, SPIC (Homo sapiens, UniProt Q8N5J4 1-248); conditions: protein: recombinant; tags: N-terminal GST; dsDNA, one strand shown
T8 sequence: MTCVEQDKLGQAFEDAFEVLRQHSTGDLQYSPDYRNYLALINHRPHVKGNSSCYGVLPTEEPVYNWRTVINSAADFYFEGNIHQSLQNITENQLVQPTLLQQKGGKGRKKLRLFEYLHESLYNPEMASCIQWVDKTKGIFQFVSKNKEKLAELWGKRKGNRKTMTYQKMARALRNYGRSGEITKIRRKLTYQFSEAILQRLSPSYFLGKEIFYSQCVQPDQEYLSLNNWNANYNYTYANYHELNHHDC
Procedure, shortened: as §1

ELF4 = ELF4 (Homo sapiens, UniProt Q99607 1-663); conditions: protein: recombinant; tags: N-terminal GST; dsDNA, one strand shown
ELF4, sequence (Q99607 whole entry): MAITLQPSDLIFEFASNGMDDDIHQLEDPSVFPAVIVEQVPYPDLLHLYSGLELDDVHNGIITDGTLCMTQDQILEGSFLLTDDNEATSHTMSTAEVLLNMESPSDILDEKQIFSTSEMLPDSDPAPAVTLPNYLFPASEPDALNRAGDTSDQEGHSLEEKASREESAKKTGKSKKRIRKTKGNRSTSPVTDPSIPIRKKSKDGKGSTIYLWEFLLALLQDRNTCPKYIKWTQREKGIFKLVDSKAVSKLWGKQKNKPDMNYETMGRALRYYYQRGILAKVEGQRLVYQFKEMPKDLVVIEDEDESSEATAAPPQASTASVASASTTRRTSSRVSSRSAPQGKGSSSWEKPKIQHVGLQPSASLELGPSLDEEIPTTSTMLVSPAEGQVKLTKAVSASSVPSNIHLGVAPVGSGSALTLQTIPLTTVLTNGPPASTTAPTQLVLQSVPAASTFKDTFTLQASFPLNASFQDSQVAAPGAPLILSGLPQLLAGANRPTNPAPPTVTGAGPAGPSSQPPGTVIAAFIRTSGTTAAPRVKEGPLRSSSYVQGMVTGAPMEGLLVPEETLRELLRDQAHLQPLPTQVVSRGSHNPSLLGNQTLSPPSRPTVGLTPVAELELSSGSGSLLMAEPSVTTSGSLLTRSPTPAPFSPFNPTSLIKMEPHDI
Procedure, shortened: as §1

ELK4 = biological target: T9, ELK4 (Homo sapiens, UniProt P28324-2 1-405); conditions: protein: recombinant; tags: N-terminal GST; dsDNA, one strand shown
T9 sequence: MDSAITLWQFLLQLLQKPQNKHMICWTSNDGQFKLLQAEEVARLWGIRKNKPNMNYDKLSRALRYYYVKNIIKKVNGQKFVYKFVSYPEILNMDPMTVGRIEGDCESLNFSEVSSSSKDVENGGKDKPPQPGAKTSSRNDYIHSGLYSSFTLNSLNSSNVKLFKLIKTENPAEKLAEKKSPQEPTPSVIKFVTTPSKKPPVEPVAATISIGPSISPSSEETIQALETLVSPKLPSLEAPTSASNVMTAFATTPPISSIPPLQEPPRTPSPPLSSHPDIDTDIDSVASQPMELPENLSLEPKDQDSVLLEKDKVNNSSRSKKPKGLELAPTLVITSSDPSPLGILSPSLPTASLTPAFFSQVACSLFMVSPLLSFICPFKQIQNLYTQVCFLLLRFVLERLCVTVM
Procedure, shortened: as §1

ETV2 = biological target: T10, ETV2 (Homo sapiens, UniProt O00321 1-342); conditions: protein: recombinant; tags: N-terminal GST; dsDNA, one strand shown
T10 sequence: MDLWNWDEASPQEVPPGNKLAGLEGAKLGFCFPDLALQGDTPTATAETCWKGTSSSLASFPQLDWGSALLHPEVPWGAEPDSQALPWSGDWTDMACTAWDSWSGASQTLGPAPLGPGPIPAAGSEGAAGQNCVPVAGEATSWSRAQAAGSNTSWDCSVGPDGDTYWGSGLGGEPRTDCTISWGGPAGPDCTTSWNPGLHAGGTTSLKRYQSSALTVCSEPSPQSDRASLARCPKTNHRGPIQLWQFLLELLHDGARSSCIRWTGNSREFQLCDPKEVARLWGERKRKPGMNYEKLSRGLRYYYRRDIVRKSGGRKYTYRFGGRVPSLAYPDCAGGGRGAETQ
Procedure, shortened: as §1

ELF3 = biological target: T11, ELF3 (Homo sapiens, UniProt P78545 1-371); conditions: protein: recombinant; tags: N-terminal GST; dsDNA, one strand shown
T11 sequence: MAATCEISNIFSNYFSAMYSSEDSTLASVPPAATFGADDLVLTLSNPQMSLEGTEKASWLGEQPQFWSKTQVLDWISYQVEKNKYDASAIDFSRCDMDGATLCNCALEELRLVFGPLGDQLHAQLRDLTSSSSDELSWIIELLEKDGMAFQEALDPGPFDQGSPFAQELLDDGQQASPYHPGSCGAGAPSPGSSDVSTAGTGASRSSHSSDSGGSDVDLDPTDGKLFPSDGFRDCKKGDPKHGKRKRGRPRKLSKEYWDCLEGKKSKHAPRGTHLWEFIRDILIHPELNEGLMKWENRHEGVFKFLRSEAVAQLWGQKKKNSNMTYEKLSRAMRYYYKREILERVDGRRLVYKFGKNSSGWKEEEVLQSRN
Procedure, shortened: as §1

CRX = CRX (Homo sapiens, UniProt O43186 1-299); conditions: protein: recombinant; tags: N-terminal GST; dsDNA, one strand shown
CRX, sequence (O43186 whole entry): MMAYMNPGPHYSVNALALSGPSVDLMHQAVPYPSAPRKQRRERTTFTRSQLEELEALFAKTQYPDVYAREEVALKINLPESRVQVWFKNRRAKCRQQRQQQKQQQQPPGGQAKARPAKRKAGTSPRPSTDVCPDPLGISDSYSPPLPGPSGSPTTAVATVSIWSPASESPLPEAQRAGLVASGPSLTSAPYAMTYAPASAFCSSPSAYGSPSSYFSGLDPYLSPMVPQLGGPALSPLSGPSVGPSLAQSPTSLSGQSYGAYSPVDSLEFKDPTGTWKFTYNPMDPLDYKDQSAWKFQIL
Procedure, shortened: as §1

ETV1 = ETV1 (Homo sapiens, UniProt P50549 1-477); conditions: protein: recombinant; tags: N-terminal GST; dsDNA, one strand shown
ETV1, sequence (P50549 whole entry): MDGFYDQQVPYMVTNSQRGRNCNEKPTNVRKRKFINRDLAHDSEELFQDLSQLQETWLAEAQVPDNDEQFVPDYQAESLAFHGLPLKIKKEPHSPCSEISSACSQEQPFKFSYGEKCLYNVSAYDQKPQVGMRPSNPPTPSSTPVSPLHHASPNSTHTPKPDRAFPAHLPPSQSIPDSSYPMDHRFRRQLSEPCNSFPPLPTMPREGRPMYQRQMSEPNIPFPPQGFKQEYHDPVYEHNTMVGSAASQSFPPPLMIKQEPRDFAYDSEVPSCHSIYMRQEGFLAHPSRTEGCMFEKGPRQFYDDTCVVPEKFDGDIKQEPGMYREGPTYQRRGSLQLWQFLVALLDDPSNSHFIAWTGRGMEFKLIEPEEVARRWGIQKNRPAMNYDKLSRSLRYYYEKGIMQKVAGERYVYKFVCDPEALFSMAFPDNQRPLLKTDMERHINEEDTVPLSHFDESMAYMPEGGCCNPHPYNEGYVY
Procedure, shortened: as §1

AATCGC
binding signal (FLI1): 1.12 fold enrichment (6-mer frequency, TF over GST control)
binding signal (ELK1): 1.09 fold enrichment (6-mer frequency, TF over GST control)
binding signal (GABPA): 1.14 fold enrichment (6-mer frequency, TF over GST control)
binding signal (ERG): 1.07 fold enrichment (6-mer frequency, TF over GST control)
binding signal (ELF1): 1.13 fold enrichment (6-mer frequency, TF over GST control)
binding signal (EHF): 1.16 fold enrichment (6-mer frequency, TF over GST control)
binding signal (SPI1): 1.05 fold enrichment (6-mer frequency, TF over GST control)
binding signal (SPIB): 1.08 fold enrichment (6-mer frequency, TF over GST control)
binding signal (ELK3): 1.16 fold enrichment (6-mer frequency, TF over GST control)
binding signal (FEV): 1.08 fold enrichment (6-mer frequency, TF over GST control)
binding signal (ETV5): 1.03 fold enrichment (6-mer frequency, TF over GST control)
binding signal (HSF1): 1.3 fold enrichment (6-mer frequency, TF over GST control)
binding signal (SPIC): 1.08 fold enrichment (6-mer frequency, TF over GST control)
binding signal (ELF4): 1.14 fold enrichment (6-mer frequency, TF over GST control)
binding signal (ELK4): 1.08 fold enrichment (6-mer frequency, TF over GST control)
binding signal (ETV2): 1.04 fold enrichment (6-mer frequency, TF over GST control)
binding signal (ELF3): 1.08 fold enrichment (6-mer frequency, TF over GST control)
binding signal (CRX): 1.62 fold enrichment (6-mer frequency, TF over GST control)
binding signal (ETV1): 1.15 fold enrichment (6-mer frequency, TF over GST control)
